Test results as given in ChEMBL document CHEMBL1961873, “Compounds: GSK PKIS; Assays: Nanosyn kinase panel” (2012).

What was measured:
[1] = target: Protein kinase C gamma type (Homo sapiens) (UniProt P05129); conditions: at 1 µM;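 note: each value is an averaged percent inhibition of the enzyme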
[2] = target: T1, Protein kinase C iota type (Homo sapiens) (UniProt P41743); conditions: at 0.1 µM
T1 sequence (whole entry): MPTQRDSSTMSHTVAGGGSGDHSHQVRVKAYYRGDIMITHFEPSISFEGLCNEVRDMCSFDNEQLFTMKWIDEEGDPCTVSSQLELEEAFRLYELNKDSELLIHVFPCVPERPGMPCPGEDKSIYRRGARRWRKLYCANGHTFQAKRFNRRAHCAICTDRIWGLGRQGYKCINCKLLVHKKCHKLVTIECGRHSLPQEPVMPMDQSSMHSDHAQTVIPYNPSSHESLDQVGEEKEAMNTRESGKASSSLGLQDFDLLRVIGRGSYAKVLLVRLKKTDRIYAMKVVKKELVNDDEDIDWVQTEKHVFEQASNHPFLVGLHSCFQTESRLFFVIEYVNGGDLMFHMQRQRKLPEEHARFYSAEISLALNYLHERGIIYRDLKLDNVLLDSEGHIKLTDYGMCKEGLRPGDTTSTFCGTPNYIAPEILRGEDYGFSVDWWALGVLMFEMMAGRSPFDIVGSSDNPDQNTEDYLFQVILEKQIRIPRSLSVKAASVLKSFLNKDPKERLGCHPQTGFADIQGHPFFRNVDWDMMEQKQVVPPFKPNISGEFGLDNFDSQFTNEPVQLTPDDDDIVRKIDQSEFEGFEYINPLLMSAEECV

[3] = target: T1, Protein kinase C iota type (Homo sapiens); conditions: at 1 µM
[4] = target: Protein kinase C theta type (Homo sapiens) (UniProt Q04759); conditions: at 0.1 µM
Chain of Protein kinase C theta type (Homo sapiens) (Q04759 whole entry, looked up): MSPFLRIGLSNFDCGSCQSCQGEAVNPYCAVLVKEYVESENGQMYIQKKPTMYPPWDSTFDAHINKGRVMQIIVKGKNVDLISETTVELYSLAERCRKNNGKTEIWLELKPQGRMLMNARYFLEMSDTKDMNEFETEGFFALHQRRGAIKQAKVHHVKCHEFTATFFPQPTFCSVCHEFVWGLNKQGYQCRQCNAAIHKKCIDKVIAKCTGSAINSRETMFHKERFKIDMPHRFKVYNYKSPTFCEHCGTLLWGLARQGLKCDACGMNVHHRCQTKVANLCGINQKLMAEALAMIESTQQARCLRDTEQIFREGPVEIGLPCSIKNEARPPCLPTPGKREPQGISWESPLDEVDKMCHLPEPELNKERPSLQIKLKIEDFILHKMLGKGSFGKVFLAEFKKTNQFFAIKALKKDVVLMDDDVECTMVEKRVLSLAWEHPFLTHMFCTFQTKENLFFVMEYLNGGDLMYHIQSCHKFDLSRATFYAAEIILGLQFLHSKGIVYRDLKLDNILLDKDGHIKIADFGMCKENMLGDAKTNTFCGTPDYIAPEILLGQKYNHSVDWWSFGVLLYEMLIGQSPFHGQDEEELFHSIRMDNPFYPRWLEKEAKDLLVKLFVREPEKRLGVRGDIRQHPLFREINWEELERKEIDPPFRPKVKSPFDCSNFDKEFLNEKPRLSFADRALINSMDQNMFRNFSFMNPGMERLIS

[5] = target: Protein kinase C theta type (Homo sapiens) (UniProt Q04759); conditions: at 1 µM
[6] = target: Protein kinase C beta type (Homo sapiens) (UniProt P05771); conditions: at 0.1 µM
Chain of Protein kinase C beta type (Homo sapiens) (P05771 2-671 limits assumed): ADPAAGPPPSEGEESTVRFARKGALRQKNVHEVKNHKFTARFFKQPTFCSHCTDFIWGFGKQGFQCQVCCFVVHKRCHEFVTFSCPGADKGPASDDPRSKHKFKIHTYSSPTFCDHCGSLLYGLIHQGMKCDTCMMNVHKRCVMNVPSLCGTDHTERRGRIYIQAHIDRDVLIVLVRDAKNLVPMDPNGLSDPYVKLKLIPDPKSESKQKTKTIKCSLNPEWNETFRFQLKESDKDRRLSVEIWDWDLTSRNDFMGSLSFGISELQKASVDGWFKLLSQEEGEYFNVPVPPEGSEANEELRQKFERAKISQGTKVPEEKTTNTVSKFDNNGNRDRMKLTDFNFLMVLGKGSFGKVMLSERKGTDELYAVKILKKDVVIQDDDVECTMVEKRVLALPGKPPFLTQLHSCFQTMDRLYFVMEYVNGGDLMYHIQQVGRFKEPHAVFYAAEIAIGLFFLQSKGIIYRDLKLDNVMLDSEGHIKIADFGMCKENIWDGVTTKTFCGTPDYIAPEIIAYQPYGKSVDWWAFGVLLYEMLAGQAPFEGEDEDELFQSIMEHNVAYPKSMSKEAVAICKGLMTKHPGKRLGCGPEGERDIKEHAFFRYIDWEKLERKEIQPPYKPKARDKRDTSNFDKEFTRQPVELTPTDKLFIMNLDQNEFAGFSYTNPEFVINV

[7] = target: Protein kinase C beta type (Homo sapiens) (UniProt P05771); conditions: at 1 µM
[8] = target: T2, Serine/threonine-protein kinase D1 (Homo sapiens) (UniProt Q15139); conditions: at 0.1 µM
T2 sequence (whole entry): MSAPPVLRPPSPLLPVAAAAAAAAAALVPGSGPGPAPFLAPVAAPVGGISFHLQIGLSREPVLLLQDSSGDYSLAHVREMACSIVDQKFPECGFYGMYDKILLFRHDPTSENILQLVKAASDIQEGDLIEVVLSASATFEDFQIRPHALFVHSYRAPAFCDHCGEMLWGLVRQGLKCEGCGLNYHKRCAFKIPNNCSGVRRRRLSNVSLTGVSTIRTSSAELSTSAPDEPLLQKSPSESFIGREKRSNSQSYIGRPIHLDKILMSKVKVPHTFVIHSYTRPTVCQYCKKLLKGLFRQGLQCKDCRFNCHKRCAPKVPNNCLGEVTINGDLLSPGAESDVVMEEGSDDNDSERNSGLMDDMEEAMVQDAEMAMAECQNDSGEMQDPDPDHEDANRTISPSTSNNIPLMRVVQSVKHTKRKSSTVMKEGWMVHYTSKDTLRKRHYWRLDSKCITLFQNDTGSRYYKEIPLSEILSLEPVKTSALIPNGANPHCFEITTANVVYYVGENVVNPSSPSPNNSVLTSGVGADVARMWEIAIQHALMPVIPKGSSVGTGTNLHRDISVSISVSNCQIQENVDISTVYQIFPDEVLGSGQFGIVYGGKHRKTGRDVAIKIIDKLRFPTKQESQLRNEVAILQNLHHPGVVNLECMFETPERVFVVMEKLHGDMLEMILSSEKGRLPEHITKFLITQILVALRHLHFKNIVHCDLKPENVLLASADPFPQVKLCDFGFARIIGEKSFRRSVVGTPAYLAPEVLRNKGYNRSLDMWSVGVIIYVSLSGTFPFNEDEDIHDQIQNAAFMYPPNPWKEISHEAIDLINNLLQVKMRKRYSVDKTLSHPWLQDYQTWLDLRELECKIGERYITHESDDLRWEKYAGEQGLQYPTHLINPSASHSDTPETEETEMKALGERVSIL

[9] = target: T2, Serine/threonine-protein kinase D1 (Homo sapiens); conditions: at 1 µM
[10] = target: T3, Serine/threonine-protein kinase D2 (Homo sapiens) (UniProt Q9BZL6); conditions: at 0.1 µM
T3 sequence (whole entry): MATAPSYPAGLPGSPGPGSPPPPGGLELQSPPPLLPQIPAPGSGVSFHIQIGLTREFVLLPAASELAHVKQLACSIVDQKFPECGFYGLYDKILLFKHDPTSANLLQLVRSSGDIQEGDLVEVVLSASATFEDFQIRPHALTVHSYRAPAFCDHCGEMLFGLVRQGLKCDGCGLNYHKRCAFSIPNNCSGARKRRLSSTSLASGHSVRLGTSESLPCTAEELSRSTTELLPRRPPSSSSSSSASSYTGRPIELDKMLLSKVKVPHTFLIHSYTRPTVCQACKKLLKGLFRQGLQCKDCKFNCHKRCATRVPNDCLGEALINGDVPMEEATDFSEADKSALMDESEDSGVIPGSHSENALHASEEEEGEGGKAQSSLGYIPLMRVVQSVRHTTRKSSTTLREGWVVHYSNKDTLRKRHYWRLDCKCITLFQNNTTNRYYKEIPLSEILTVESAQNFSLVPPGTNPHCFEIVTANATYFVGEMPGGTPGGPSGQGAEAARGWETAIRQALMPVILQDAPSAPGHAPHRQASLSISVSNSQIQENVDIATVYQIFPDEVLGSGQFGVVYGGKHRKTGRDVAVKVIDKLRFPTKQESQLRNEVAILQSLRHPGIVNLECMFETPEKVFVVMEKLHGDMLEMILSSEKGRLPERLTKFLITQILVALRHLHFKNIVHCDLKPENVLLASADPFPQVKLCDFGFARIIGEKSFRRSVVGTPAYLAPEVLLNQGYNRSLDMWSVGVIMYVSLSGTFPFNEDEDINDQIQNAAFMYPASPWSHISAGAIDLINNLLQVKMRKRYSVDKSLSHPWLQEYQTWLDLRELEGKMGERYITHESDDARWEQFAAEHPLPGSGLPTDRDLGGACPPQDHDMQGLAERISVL

[11] = target: T3, Serine/threonine-protein kinase D2 (Homo sapiens); conditions: at 1 µM
[12] = target: T4, Serine/threonine-protein kinase D3 (Homo sapiens) (UniProt O94806); conditions: at 0.1 µM
T4 sequence (whole entry): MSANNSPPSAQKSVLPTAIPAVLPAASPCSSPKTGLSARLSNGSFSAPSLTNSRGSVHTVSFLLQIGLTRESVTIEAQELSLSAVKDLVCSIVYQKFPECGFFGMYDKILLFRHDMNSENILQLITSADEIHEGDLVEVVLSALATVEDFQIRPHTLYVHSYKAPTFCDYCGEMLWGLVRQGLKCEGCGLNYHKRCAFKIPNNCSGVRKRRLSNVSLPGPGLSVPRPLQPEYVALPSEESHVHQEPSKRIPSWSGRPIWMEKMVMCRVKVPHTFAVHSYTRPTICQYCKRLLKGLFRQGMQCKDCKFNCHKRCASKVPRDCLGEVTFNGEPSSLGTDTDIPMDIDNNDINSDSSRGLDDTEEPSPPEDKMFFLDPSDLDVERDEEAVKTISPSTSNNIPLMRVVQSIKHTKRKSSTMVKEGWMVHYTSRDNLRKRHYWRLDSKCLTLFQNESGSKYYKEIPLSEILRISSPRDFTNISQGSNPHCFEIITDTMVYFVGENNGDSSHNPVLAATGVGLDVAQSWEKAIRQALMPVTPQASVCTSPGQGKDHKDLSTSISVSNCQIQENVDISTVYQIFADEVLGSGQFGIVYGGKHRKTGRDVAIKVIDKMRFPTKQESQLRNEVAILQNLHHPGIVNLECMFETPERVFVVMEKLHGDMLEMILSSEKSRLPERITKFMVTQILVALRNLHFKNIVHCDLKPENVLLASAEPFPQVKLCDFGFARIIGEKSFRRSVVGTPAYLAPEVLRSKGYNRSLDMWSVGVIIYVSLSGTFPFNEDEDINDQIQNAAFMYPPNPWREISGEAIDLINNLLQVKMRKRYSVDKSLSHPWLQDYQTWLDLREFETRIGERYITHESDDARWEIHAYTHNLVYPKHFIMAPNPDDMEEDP

[13] = target: T4, Serine/threonine-protein kinase D3 (Homo sapiens); conditions: at 1 µM
[14] = target: T5, cGMP-dependent protein kinase 1 (Homo sapiens) (UniProt Q13976); conditions: at 0.1 µM
T5 sequence (whole entry): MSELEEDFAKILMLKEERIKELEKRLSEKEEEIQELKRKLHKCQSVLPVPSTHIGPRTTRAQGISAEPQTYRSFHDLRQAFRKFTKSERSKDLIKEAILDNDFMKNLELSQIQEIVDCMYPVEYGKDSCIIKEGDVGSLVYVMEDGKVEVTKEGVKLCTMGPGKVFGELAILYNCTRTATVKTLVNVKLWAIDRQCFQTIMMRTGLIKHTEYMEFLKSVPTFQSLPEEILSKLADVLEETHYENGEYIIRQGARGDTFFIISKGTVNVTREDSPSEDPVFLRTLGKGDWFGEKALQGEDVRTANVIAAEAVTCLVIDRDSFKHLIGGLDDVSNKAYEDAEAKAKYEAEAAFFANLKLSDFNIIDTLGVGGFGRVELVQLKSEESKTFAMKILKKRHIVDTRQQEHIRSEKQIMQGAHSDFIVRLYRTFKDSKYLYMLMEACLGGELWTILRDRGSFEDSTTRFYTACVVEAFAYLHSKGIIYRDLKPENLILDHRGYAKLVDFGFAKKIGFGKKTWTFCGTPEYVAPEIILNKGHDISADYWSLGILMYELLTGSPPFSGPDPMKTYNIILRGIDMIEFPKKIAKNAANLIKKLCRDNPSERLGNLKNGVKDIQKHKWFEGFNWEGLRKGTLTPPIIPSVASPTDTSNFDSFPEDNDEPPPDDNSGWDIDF

[15] = target: T5, cGMP-dependent protein kinase 1 (Homo sapiens); conditions: at 1 µM
[16] = target: T6, cGMP-dependent protein kinase 2 (Homo sapiens) (UniProt Q13237); conditions: at 0.1 µM
T6 sequence (whole entry): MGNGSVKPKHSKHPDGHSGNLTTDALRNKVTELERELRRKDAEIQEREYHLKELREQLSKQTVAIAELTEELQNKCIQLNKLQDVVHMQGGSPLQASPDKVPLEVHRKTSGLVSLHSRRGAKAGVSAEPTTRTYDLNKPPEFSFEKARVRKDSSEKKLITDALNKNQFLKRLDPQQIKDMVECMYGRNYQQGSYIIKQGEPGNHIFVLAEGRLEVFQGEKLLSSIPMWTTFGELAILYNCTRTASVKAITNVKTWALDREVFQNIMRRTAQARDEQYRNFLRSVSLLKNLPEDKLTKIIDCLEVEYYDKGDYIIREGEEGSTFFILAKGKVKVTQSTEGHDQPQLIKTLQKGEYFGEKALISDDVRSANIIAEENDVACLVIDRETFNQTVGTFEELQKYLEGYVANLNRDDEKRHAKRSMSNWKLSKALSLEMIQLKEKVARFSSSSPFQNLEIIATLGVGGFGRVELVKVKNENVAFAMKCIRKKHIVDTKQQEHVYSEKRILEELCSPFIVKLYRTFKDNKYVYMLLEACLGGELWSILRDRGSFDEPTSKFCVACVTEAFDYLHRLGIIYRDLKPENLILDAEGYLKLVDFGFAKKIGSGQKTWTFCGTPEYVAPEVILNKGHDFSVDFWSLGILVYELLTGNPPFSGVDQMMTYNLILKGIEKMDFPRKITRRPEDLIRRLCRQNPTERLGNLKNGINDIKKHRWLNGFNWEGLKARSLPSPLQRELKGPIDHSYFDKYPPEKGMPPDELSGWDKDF

[17] = target: T6, cGMP-dependent protein kinase 2 (Homo sapiens); conditions: at 1 µM
[18] = target: T7, cAMP-dependent protein kinase catalytic subunit PRKX (Homo sapiens) (UniProt P51817); conditions: at 0.1 µM
T7 sequence (whole entry): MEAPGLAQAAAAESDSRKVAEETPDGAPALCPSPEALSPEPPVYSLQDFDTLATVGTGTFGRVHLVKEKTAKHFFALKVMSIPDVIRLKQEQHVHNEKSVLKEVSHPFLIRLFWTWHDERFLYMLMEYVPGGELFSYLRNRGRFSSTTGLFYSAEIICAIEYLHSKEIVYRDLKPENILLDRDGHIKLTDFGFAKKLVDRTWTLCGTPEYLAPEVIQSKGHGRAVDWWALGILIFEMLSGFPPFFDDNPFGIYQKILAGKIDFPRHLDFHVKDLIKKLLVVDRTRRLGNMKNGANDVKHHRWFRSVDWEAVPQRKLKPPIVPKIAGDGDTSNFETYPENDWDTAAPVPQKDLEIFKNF

[19] = target: T7, cAMP-dependent protein kinase catalytic subunit PRKX (Homo sapiens); conditions: at 1 µM
[20] = target: Rho-associated protein kinase 1 (Homo sapiens) (UniProt Q13464); conditions: at 0.1 µM;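 note: values are mean percent inhibition of ROCK1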
Chain of Rho-associated protein kinase 1 (Homo sapiens) (Q13464 2-1354 limits assumed): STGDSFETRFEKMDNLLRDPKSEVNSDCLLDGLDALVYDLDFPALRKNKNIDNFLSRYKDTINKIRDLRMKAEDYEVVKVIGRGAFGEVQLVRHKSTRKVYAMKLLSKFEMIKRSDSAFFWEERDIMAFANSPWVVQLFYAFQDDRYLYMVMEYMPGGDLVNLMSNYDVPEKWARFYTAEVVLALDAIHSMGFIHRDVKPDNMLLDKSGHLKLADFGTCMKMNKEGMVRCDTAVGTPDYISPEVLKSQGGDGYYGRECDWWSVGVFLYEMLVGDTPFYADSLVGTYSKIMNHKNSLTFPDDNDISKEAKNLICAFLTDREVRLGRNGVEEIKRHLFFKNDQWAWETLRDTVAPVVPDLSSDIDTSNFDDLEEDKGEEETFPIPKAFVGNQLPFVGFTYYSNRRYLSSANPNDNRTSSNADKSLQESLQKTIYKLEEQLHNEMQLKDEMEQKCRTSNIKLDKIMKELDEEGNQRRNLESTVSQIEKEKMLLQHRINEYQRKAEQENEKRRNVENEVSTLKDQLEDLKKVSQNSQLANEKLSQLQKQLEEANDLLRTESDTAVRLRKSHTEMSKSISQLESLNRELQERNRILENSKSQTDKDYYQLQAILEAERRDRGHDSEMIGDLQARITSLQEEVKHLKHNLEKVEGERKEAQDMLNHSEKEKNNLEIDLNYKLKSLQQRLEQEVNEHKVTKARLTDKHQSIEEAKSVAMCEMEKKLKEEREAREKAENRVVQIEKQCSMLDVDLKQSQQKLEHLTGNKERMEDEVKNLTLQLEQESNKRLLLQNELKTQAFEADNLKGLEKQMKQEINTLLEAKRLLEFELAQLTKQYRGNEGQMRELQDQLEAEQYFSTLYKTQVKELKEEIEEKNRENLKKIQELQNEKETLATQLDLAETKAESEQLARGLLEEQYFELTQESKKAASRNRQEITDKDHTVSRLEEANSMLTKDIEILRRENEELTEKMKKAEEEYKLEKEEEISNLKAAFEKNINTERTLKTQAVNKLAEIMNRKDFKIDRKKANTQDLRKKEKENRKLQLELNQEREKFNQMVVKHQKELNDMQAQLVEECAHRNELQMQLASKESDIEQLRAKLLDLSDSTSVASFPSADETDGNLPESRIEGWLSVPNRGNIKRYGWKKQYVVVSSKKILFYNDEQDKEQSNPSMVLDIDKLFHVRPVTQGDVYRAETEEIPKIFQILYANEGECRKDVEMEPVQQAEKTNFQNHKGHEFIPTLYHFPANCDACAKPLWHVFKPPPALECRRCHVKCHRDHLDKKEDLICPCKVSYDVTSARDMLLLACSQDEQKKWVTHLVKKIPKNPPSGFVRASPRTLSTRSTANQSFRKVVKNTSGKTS

| SMILES | inhibition [1] | inhibition [2] | inhibition [3] | inhibition [4] | inhibition [5] | inhibition [6] | inhibition [7] | inhibition [8] | inhibition [9] | inhibition [10] | inhibition [11] | inhibition [12] | inhibition [13] | inhibition [14] | inhibition [15] | inhibition [16] | inhibition [17] | inhibition [18] | inhibition [19] | inhibition [20] |
| --- | --- | --- | --- | --- | --- | --- | --- | --- | --- | --- | --- | --- | --- | --- | --- | --- | --- | --- | --- | --- |
| COc1ccc(-c2nn3ncccc3c2-c2ccnc(Nc3ccc(F)c(F)c3)n2)cc1 | 6.44% | 1.96% | 0.63% | 2.86% | 7.77% | 1.81% | 3.24% | 4.47% | 5.19% | 3.52% | 5.42% | 4.4% | 5.09% | 2.68% | 3.58% | 5.81% | 5.3% | 3.54% | 8.39% | 1.21% |
| c1ccc(-c2n[nH]cc2-c2ccnc(-c3ccc(OCCn4ccnc4)cc3)c2)nc1 | 2.35% | 0.38% | -0.37% | 0.23% | 0.98% | 0.85% | -0.29% | 9.5% | 56.5% | 14.6% | 64.3% | 7.07% | 47.7% | 0.59% | 4.08% | 1.04% | 2.63% | 2.32% | 7.66% | 4.13% |
| c1cnn2ncc(-c3ccnc(NCCCN4CCOCC4)n3)c2c1 | 4.8% | 0.92% | 4.4% | 2.07% | 2.41% | 1.96% | 3.47% | 2.81% | 5.95% | 3.62% | 5.4% | 3.94% | 5% | 3.07% | 8.93% | 3.44% | 4.91% | 1.06% | 3.97% | 2.01% |
